# Screening results: PubChem, National Center for Advancing Translational Sciences (NCATS)
# IP6K1 inh = blocks human inositol hexakisphosphate kinase 1; Q92551; IP6K1 kinase, ADP-Glo luminescence, 2 h; hits give low values; activity change, % (series mostly up to about 58 µM); hit rate 0.81% among 140,000; in the data active means activity change below about -25%
# Target sequence (Q92551 whole entry, looked up): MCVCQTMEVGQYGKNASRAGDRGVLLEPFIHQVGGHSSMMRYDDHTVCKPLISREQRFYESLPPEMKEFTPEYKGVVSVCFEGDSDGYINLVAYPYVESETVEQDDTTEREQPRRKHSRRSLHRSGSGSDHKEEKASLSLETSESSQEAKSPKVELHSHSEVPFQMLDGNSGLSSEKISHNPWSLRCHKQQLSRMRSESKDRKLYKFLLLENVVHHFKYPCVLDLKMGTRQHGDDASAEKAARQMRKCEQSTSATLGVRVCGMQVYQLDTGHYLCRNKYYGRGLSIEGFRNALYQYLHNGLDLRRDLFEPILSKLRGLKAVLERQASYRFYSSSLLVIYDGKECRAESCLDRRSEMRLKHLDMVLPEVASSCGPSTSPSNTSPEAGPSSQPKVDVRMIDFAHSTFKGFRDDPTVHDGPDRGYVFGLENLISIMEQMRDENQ
#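 ADP-Glo luminescence measures ADP made by human IP6K1 during a 2 h RT reaction with ATP/IP6 (mix at 1.3 mM/130 uM); top library doses 57.5 and 19.1 uM final.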
# SNCA viab count = reduces viability of HEK-293 SNCA reporter cells; HEK-293-SNCA-luc viability, GF-AFC fluorescence, 24 h; Potency, µM (titrated, usually from 57.1 µM), actives largely listed as cytotoxic; hit rate 0.12% among 150,000; AID 1671193; further: nearly all actives have a fitted effect of over 30% in size
#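 HEK-293-SNCA-luc cells (1500/well) plated 24 h, then exposed 24 h to a dilution series; GF-AFC added 30 min at 37C, fluorescence 405/540 nm; normalised to medium-only and DMSO wells, Hill fit.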
# SNCA expr inh = reduces expression of the alpha-synuclein gene. HEK-293 SNCA-luciferase knock-in, luminescence, 24 h. Potency, µM (top dose mostly 57.2 µM), actives largely listed as inhibitors. hit rate 0.17% among 140,000. AID 1671194; further: nearly all actives have a fitted effect of over 45% in size
# KDM5B inhibitor = blocks human KDM5B histone demethylase activity; Q9UGL1; KDM5B demethylase, FDH-coupled NADH fluorescence (FDH is formaldehyde dehydrogenase); Potency, µM (top dose mostly 57.7 µM), hits mostly inhibitors; hit rate 2.6% among 220,000; further: nearly all actives have a fitted effect of over 70% in size
#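 Compound dilutions met 200 nM (final) KDM5BΔAP for 10 min at room temperature before substrate addition. The substrate mix held 12.5 µM H3K4me3 with cofactors 25 µM α-ketoglutarate and 50 µM Fe²⁺. NADH signal gain over 30 min defined activity.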
# Hits are given with their value; – = inactive; ? = inconclusive; · = not tested or not shown; [ ] = another dose, or the depositor's remark. Shown are actives, neighbours in structure and some others; about 2.8% of the full set was active somewhere. Unless noted, the call rests on the fitted dose curve; in most records, active means well fitted curve in the direction sought with a large enough effect; inconclusive means small, poorly fitted or top-dose-only effect, or another doubt; inactive means no such curve, though single readings can be large; an effect the other way counts as inactive or inconclusive.
SMILES,IP6K1 inh,SNCA viab count,SNCA expr inh,KDM5B inhibitor
CN1CCOC[C@H]2CCN(C(=O)c3cccc4[nH]ccc34)C[C@H]21,–,–,–,25µM
O=C(NC1CCN(c2cc(-c3ccc(F)cc3)[nH]n2)C1)c1cccc(OC(F)(F)F)c1 (stereo unspecified),–,–,–,?
Cc1cc(CC(=O)N2C[C@@H](COCC3CC3)[C@H](c3ccncc3)C2)on1,–,–,–,–
COc1ccc(CN2CCC3(CC2)CC(=O)c2ccccc2O3)cc1,–,–,?,35µM
COc1ccc(-c2noc([C@@H]3CCCN3C(=O)CCc3ccccc3)n2)cc1OC,–,–,–,28µM
O=C(NC1CC1)c1ccc2nnc(-c3cccnc3)n2c1,–,–,–,112µM
Cc1ccc(CSc2nc3ccncc3n2Cc2nc(-c3ccccc3C)oc2C)cc1,–,–,10µM,?
CCCNC(=S)Nc1cc(C)cc(C)c1,·,·,·,–
CCN(CC)S(=O)(=O)c1ccc(=O)n(Cc2cc(=O)oc3c(C)c(C)ccc23)c1,·,·,·,–
COc1ccc(CC(=O)N2CCC(N3C(=O)c4c(c(C)nn4-c4ccccc4)C3C3CC3)C2)cc1 (stereo unspecified),–,·,·,·
COCCOCC1(CNC(=O)c2nc3ccccc3[nH]2)C[C@@H](O)[C@@H](O)C1 (stereo partly specified),–,–,–,32µM
NC1CCc2nn(CC(=O)N3CCN(c4ncccn4)CC3)c(=O)n2CC1 (stereo unspecified),–,–,–,?
CCOc1ccc(-c2nonc2NC(=O)c2oc3ccccc3c2C)cc1OCC,·,·,·,–
CN(Cc1ccc(-c2ccccc2)cc1)CC1CC1,–,–,–,–
COc1ccc(-c2ccnc3nc(-c4ccco4)nn23)c(F)c1,–,–,–,16µM
COc1ccc(C(=O)N[C@H]2[C@H](O)[C@H](O)C[C@@H]2c2ccc(N3CCOCC3)nc2)cc1OC,–,–,–,?
COc1cccc(CNC(=O)N[C@@H]2CN(Cc3ccncc3)C[C@H]2CN(C)C)c1,–,–,–,?
CCCNC(=O)CSc1nc2ccsc2c(=O)n1CCC(C)C,·,·,·,–
C[C@H](C(=O)N1CCCC1)C1CC[C@@]2(C)Cc3sc(-c4ccccc4)nc3[C@@H](C)[C@@H]2[C@H]1O (stereo partly specified),–,–,4.5µM,32µM
O=C(c1ccc2cc[nH]c2c1)N1CCC(N2CC(OCC3CC3)C23CCCCC3)CC1 (stereo unspecified),–,–,–,?
Cc1nn2c(c1-c1ccnn1C(C)C)N(C(=O)C(C)C)CCC2,–,–,–,–
COc1ccc(CN2CCC3(CC2)CNC(=O)c2ccccc2O3)cc1,–,–,–,–
COc1ncccc1-c1cnc2n[nH]c(-c3ccccc3C)c2n1,–,–,?,40µM
CCc1nc2c(=O)n(CC(=O)N(CC)Cc3ccccc3)nc(C)c2s1,–,–,–,–
FC(F)(F)c1ccc(-c2noc([C@@H]3Cc4nc[nH]c4CN3Cc3cc4ccccc4o3)n2)cc1,–,–,–,25.1µM
SMILES,IP6K1 inh,SNCA viab count,SNCA expr inh,KDM5B inhibitor
Cc1c(C(=O)O)sc2ncnc(NCC3(O)CCCCC3)c12,–,–,–,20µM
Cc1ccc(C(=O)N2CCC(C(NC(=O)CC(C)C)C(=O)N3CCCCC3)CC2)cc1 (stereo unspecified),–,–,–,–
O=C1CCCN1CC1CCN(C(=O)c2ccc(N3CCC(CO)C3)nc2)CC1 (stereo unspecified),–,–,–,?
S=C(NCCc1ccccc1)Nc1ccc(NC(=S)NCCc2ccccc2)c(Cl)c1,·,·,·,–
O=C(COc1ccccc1)N1CCCC2(C1)Nc1cccnc1NC2=NCc1ccccc1 (stereo unspecified),–,–,–,?
CCOc1ccccc1CN1CCC([C@@H]2CNC[C@H]2CO)CC1,–,–[12.5 µM],25µM,–
COc1ccc(-c2ccnc(N[C@H]3CO[C@H]4[C@@H]3OC[C@@H]4NC(=O)c3ccc4c(c3)OCO4)n2)cc1,–,?,?,–
COc1cc(O)c2c(c1)C1OC1C[C@H](O)[C@H](O)C(=O)C=CC[C@H](C)OC2=O (stereo partly specified),·,?,–,·
O=C(NCC1(COc2cnccn2)C[C@@H](O)[C@@H](O)C1)c1nc2ccccc2[nH]1 (stereo partly specified),–,–,–,28µM
CC(C)c1noc(-c2ccn3c(CNC(=O)c4ccoc4)nnc3c2)n1,–,–,–,28µM
